From PubChem BioAssay (EPA / NIEHS)
Records with an inconclusive call do not appear. Calls of active or inactive are those of the source. The calls were made as follows, unless noted: active = hit-call score of the fitted dose curve at least 0.9, where 1 is the maximum; inactive = score below 0.9.

Columns and labels:
[1] = target: Oxysterols receptor LXR-beta (Homo sapiens) (UniProt P55055); experiment: ATG_LXRb_TRANS: Attagene TRANS-FACTORIAL HepG2 Assay for human Liver X Receptor beta (LXRb) (AID 2282981; active = hit-call score of the fitted dose curve at least 0.9, where 1 is the maximum); details: HepG2 Attagene TRANS GAL4-LXRb reporter, mRNA
Oxysterols receptor LXR-beta (Homo sapiens), sequence (P55055 whole entry, looked up, the tested form may be a part): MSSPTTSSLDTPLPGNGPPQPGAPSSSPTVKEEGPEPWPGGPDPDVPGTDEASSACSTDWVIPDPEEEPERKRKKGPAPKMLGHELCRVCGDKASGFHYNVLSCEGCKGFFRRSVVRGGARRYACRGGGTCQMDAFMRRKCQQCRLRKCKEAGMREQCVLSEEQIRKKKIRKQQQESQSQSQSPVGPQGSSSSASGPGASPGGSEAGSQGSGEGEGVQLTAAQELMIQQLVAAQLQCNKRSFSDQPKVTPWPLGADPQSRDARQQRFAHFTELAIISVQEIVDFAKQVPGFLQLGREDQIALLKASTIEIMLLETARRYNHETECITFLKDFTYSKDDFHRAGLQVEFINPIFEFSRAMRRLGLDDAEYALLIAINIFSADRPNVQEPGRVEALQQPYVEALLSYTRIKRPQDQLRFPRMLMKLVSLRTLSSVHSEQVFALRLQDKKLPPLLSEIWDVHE
How it was run: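 Transient transfection HepG2 (multiplexed RTUs, GAL4-UAS); NR-Gal4 chimera; 24 h exposure; RNA → RT-PCR → 6-FAM primer extension → HpaI → CE; increase vs DMSO.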

[2] = target: Hepatocyte nuclear factor 4-alpha (Homo sapiens) (UniProt P41235); experiment: ATG_HNF4a_TRANS: Attagene TRANS-FACTORIAL HepG2 Assay for human Hepatocyte Nuclear Factor 4 alpha (HNF4a) (AID 2282982; active = hit-call score of the fitted dose curve at least 0.9, where 1 is the maximum); details: HepG2 HNF4a transactivation reporter, mRNA readout
Hepatocyte nuclear factor 4-alpha (Homo sapiens), sequence (P41235 whole entry, looked up, the tested form may be a part): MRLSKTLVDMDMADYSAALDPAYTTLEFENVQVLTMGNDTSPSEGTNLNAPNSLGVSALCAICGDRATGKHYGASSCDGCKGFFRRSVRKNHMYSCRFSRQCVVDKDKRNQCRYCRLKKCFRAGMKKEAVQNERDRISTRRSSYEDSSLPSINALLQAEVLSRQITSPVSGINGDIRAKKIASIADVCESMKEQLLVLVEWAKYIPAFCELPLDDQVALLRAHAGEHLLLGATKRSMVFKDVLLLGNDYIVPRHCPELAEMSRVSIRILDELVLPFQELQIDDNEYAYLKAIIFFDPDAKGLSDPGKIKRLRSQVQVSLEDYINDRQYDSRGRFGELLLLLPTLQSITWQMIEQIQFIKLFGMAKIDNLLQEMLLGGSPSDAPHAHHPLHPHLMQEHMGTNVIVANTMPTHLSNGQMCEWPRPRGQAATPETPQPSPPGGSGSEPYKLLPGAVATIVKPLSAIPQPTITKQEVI
How it was run: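 Readout is fluorescent reporter-transcript fragments resolved by capillary electrophoresis after RT-PCR from HepG2 cells dosed for 24 h. Cells carried transfected GAL4-UAS reporter constructs measuring exogenous NR-GAL4 chimera activity; DMSO served as baseline.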

[3] = ATG_M_06_TRANS: Attagene TRANS-FACTORIAL HepG2 Assay for M06 Transcription Factor (Internal Marker) (AID 2282983; active = hit-call score of the fitted dose curve at least 0.9, where 1 is the maximum); details: HepG2 Attagene TRANS M06 internal marker reporter
How it was run: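 Cells: HepG2, transient multi-reporter transfection. Exposure: 24 h. Detection: RT-PCR, 6-FAM labelling, HpaI digestion (2 h, 37 °C), capillary electrophoresis. Baseline: DMSO.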

[4] = target: Transcriptional activator Myb (Homo sapiens) (UniProt P10242); experiment: ATG_Myb_CIS: Attagene CIS-FACTORIAL HepG2 Assay for human Myeloblastosis (Myb) Proto-Oncogene Transcription Factor (AID 2282986); details: HepG2 Attagene CIS-FACTORIAL Myb reporter transcription; actives raise or lower the signal
Transcriptional activator Myb (Homo sapiens), sequence (P10242 whole entry, looked up): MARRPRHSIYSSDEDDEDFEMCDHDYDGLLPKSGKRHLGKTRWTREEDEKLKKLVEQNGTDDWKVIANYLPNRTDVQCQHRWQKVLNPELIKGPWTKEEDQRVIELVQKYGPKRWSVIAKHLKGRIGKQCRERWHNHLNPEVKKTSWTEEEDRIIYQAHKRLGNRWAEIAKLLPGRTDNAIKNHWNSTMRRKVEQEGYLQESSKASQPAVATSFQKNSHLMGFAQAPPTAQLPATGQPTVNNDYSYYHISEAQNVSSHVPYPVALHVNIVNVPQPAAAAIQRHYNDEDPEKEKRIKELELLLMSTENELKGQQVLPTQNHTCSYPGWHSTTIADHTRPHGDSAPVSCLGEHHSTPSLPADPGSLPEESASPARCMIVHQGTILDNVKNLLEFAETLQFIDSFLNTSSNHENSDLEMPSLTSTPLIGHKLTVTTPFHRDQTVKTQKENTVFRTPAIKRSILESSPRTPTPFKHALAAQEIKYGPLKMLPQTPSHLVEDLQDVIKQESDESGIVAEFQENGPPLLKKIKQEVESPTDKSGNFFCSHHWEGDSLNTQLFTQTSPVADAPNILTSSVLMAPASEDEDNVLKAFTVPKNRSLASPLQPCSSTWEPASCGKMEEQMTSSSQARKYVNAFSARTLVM
How it was run: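 Reporter mRNA is quantified by RT-PCR and capillary electrophoresis 24 h after dosing HepG2 cells transfected with cis-regulated reporter units, which track endogenous transcription factor activity. Gain and loss of signal are fitted versus DMSO baseline.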

[5] = target: Nuclear respiratory factor 1 (Homo sapiens) (UniProt Q16656); experiment: ATG_NRF1_CIS: Attagene CIS-FACTORIAL HepG2 Assay for human Nuclear Respiratory Factor 1 (NRF1) Orphan Gene (AID 2282987); details: HepG2 NRF1 cis-element reporter, Attagene multiplex; actives raise or lower the signal
Nuclear respiratory factor 1 (Homo sapiens), sequence (Q16656 whole entry, looked up): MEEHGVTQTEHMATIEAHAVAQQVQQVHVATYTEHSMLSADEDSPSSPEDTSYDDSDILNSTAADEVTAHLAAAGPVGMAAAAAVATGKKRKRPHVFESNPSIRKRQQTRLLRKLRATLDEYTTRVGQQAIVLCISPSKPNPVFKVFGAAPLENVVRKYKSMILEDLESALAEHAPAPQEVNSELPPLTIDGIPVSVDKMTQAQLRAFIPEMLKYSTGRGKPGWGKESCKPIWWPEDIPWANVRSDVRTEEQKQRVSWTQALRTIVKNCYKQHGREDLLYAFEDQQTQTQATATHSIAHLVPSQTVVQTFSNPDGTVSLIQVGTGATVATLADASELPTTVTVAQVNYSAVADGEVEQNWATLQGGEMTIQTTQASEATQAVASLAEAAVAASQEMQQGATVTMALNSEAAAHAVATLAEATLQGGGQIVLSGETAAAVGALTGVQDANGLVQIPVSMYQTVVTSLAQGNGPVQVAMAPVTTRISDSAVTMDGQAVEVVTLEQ
How it was run: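 Endogenous NRF1-driven reporter transcription in transfected HepG2 cells after 24 h treatment. Readout: RT-PCR products, 6-FAM labelled and resolved by capillary electrophoresis; changes fitted both directions relative to DMSO.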

[6] = ATG_NFI_CIS: Attagene CIS-FACTORIAL HepG2 Assay for human Nuclear Factor I (NFI) (AID 2282989); details: HepG2 cis-regulatory reporter, NFI response element transcription; actives raise or lower the signal
How it was run: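 Endogenous TF activity in HepG2 cells transiently transfected with cis-element-driven multiplexed reporter units, read 24 h after dosing. Reporter mRNA quantified by RT-PCR, 6-FAM labelling, HpaI digestion and capillary electrophoresis; bidirectional fit versus DMSO.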

[7] = target: Myc proto-oncogene protein (Homo sapiens) (UniProt P01106); experiment: ATG_Myc_CIS: Attagene CIS-FACTORIAL HepG2 Assay for human Myelocytomatosis (Myc) Proto-Oncogene Transcription Factor (AID 2282990); details: HepG2, Attagene cis-reporter transcription factor activity; actives raise or lower the signal
Myc proto-oncogene protein (Homo sapiens), sequence (P01106 whole entry, looked up): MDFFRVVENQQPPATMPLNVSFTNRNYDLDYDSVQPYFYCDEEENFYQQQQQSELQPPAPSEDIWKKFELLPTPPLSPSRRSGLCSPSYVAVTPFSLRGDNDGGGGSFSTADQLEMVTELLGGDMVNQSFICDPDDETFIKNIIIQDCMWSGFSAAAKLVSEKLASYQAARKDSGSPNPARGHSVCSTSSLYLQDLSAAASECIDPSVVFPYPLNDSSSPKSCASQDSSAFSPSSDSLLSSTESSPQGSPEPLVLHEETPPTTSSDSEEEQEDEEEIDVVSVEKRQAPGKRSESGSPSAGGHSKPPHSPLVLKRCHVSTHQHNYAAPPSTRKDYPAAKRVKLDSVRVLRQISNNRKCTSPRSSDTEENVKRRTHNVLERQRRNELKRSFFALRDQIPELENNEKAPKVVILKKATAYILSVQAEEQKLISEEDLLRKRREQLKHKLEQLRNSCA
How it was run: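 HepG2, transient MRTU transfection (cis promoters, endogenous TFs); 24 h dosing; TriZol RNA → oligo(dT) RT → PCR → 6-FAM primer extension → HpaI cut → CE. Bidirectional fit vs DMSO.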

[8] = ATG_NF_kB_CIS: Attagene CIS-FACTORIAL HepG2 Assay for human Nuclear Factor Kappa B (NF-kB) (AID 2282991); details: HepG2 Attagene cis-factorial NF-kB reporter mRNA; actives raise or lower the signal
How it was run: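 Readout is reporter transcript level, gain or loss versus DMSO, measured 24 h post-dose via RT-PCR, fluorescent labelling and capillary electrophoresis. Human HepG2 liver cells carried transiently transfected CIS reporter constructs reflecting endogenous factors.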

[9] = ATG_NRF2_ARE_CIS: Attagene CIS-FACTORIAL HepG2 Assay for human Nuclear Factor Erythroid 2 Related Factor 2 (NFR2) response to Antioxidant Response Elements (ARE) (AID 2282992); details: HepG2 Attagene ARE/NRF2 reporter, transcription factor activity; actives raise or lower the signal;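 as to AC50: reporter mRNA level measured by RT-PCR and capillary electrophoresis fluorescence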
How it was run: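 Transient MRTU transfection of HepG2; 24 h compound exposure; TriZol RNA, RT with oligo(dT), PCR, 6-FAM primer extension, HpaI cut, CE. Bidirectional fit vs DMSO.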

[10] = ATG_Oct_MLP_CIS: Attagene CIS-FACTORIAL HepG2 Assay for human Octamer-Binding Transcription Factor (Oct) (AID 2282993); details: HepG2 Attagene cis-factorial Oct reporter, mRNA; actives raise or lower the signal
How it was run: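 HepG2 cells transiently transfected with cis-element-driven reporter transcription units (endogenous TF activity); 24 h compound exposure. Reporter mRNA quantified by RT-PCR, 6-FAM labelling, HpaI digestion and capillary electrophoresis; bidirectional fit versus DMSO baseline.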

[11] = target: Cellular tumor antigen p53 (Homo sapiens) (UniProt P04637); experiment: ATG_p53_CIS: Attagene CIS-FACTORIAL HepG2 Assay for human p53 Transcription Factor (AID 2282994); details: HepG2 p53 cis-element reporter, Attagene mRNA; actives raise or lower the signal
Cellular tumor antigen p53 (Homo sapiens), sequence (P04637 whole entry, looked up): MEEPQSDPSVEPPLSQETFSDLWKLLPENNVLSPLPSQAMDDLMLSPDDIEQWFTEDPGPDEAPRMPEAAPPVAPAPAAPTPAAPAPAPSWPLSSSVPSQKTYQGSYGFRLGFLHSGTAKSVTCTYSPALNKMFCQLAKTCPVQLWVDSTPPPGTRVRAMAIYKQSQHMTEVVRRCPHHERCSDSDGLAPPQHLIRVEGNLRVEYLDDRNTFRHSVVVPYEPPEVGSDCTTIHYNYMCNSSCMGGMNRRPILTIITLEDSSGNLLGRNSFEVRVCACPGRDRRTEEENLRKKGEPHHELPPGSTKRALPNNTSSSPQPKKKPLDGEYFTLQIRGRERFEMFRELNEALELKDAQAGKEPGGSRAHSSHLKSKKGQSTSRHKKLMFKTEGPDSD
How it was run: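 HepG2, transient MRTU transfection (cis promoter elements, endogenous TFs); 24 h dosing; RNA isolation, RT-PCR, 6-FAM primer extension, HpaI digest, CE fluorescence; bidirectional fit vs DMSO.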

[12] = target: Oxysterols receptor LXR-alpha (Homo sapiens) (UniProt Q13133); experiment: ATG_LXRa_TRANS: Attagene TRANS-FACTORIAL HepG2 Assay for human Liver X Receptor alpha (LXRa) (AID 2282980; active = hit-call score of the fitted dose curve at least 0.9, where 1 is the maximum); details: HepG2 Attagene TRANS reporter, LXRa transactivation
Oxysterols receptor LXR-alpha (Homo sapiens), sequence (Q13133 whole entry, looked up, the tested form may be a part): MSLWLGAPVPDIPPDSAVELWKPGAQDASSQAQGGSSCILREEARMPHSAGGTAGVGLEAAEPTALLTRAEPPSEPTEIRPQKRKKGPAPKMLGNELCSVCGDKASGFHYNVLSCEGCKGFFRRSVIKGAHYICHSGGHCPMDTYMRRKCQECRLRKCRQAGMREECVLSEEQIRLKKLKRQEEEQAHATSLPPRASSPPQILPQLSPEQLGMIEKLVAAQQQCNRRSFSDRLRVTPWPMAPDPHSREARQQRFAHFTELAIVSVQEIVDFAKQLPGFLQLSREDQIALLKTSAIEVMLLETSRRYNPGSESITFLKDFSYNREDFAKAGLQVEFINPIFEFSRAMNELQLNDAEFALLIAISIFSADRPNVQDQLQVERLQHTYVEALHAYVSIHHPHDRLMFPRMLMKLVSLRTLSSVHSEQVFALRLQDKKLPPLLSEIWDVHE
How it was run: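 Chemical-induced reporter mRNA measured by RT-PCR with fluorescent labelling and capillary electrophoresis after 24 h dosing of transiently transfected HepG2 cells expressing exogenous NR-Gal4 chimeras; increases scored against DMSO baseline.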

[13] = ATG_M_32_TRANS: Attagene TRANS-FACTORIAL HepG2 Assay for M32 Transcription Factor (Internal Marker) (AID 2282984; active = hit-call score of the fitted dose curve at least 0.9, where 1 is the maximum;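 also: transcript level of a background control reporter unit measured by RT-PCR and capillary electrophoresis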); details: HepG2 Attagene TRANS M32 internal marker reporter
How it was run: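 Measures reporter mRNA induction in human HepG2 liver cells after 24 h chemical treatment. Transcripts from transiently transfected GAL4-UAS reporter units are amplified, fluorescently labelled and sized by capillary electrophoresis; gain of signal relative to DMSO.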

[14] = target: Nuclear receptor subfamily 4 group A member 2 (Homo sapiens) (UniProt P43354); experiment: ATG_NURR1_TRANS: Attagene TRANS-FACTORIAL HepG2 Assay for human Nuclear Receptor Related Protein 1 (NURR1) (AID 2282985; active = hit-call score of the fitted dose curve at least 0.9, where 1 is the maximum); details: HepG2 Attagene TRANS reporter, mRNA readout
Nuclear receptor subfamily 4 group A member 2 (Homo sapiens), sequence (P43354 whole entry, looked up, the tested form may be a part): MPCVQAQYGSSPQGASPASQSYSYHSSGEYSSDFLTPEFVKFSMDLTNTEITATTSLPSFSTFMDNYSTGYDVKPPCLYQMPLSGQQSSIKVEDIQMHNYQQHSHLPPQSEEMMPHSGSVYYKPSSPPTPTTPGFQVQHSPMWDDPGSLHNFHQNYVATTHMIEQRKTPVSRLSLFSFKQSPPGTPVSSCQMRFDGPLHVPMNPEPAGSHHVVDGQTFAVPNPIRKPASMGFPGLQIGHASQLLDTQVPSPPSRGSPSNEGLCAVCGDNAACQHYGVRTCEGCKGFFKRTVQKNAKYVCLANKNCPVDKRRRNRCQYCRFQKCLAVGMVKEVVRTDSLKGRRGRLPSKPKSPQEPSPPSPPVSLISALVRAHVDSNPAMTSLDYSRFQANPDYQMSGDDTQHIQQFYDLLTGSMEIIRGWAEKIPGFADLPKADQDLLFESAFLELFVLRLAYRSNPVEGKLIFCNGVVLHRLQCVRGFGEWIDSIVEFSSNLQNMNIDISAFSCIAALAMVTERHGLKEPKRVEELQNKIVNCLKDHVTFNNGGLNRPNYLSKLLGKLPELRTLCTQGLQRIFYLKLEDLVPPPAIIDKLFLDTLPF
How it was run: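 Transient transfection of HepG2, human liver cells, with multiple GAL4-UAS reporter transcription units. Cells dosed 24 h, RNA isolated, reverse-transcribed, PCR-amplified, FAM-labelled, HpaI-digested, sized by capillary electrophoresis. DMSO served as negative control.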

Structure (SMILES)	outcome [1]	outcome [2]	outcome [3]	outcome [4]	outcome [5]	outcome [6]	outcome [7]	outcome [8]	AC50 [9]	outcome [10]	outcome [11]	outcome [12]	outcome [13]	outcome [9]	outcome [14]
Cc1cc(O)c(Cl)c(C)c1Cl	inactive	inactive	inactive	inactive	inactive	inactive	inactive	inactive	33.4 µM (active)	inactive	inactive				
O=CC1CC1				inactive	inactive	inactive	inactive	inactive		inactive	inactive	inactive	inactive	inactive	
O=C(OCC1CCC2OC2C1)C1CCC2OC2C1 (stereo not given)	inactive		inactive	inactive		inactive	inactive	inactive			inactive			inactive	inactive
CCOc1ccc(N)c([N+](=O)[O-])c1	inactive	inactive	inactive	inactive	inactive	inactive	inactive	inactive		inactive	inactive			inactive	inactive
O=CN1CCCCC1	inactive			inactive	inactive	inactive				inactive	inactive		inactive	inactive	inactive
O=C(O)c1ccccc1Nc1cccc(C(F)(F)F)c1	inactive		inactive	inactive	inactive	inactive	inactive	inactive	27.3 µM (active)		inactive		inactive		
O=C1C(N(CO)C(=O)NCO)N(CO)C(=O)N1CO (stereo not given)				inactive	inactive	inactive	inactive				inactive	inactive	inactive	inactive	inactive
O=c1c2ccccc2nnn1CCl	inactive	inactive		inactive	inactive	inactive	inactive			inactive	inactive		inactive	inactive	
